{"source": "paper PMC9911399", "about": "“Two distinct binding modes provide the RNA-binding protein RbFox with extraordinary sequence specificity”", "binders": {"B1": {"name": "CUGUGUG (DNA:RNA)", "RNA": "GGGAGACCGGAAUUCAGAUUGUCCCUGUGUGUUAAAUCCCGUCGUAGCCACCA", "DNA 1": "CAATCTGAATTCCGGTCTCCC", "DNA 2": "TGGTGGCTACGACGGGATT"}, "B2": {"name": "ACUCAGC (DNA:RNA)", "RNA": "GGGAGACCGGAAUUCAGAUUGUCCACUCAGCUUAAAUCCCGUCGUAGCCACCA", "DNA 1": "CAATCTGAATTCCGGTCTCCC", "DNA 2": "TGGTGGCTACGACGGGATT"}, "B3": {"name": "GUAGGCC (DNA:RNA)", "RNA": "B1 RNA with C25G, G27A, U28G, U30C, G31C", "DNA 1": "CAATCTGAATTCCGGTCTCCC", "DNA 2": "TGGTGGCTACGACGGGATT"}, "B4": {"name": "UAAAGUG (DNA:RNA)", "RNA": "B1 RNA with C25U, U26A, G27A, U28A", "DNA 1": "CAATCTGAATTCCGGTCTCCC", "DNA 2": "TGGTGGCTACGACGGGATT"}, "B5": {"name": "CACUAAU (DNA:RNA)", "RNA": "B1 RNA with U26A, G27C, G29A, U30A, G31U", "DNA 1": "CAATCTGAATTCCGGTCTCCC", "DNA 2": "TGGTGGCTACGACGGGATT"}, "B6": {"name": "UACCGCC (DNA:RNA)", "RNA": "B2 RNA with A25U, C26A, U27C, A29G, G30C", "DNA 1": "CAATCTGAATTCCGGTCTCCC", "DNA 2": "TGGTGGCTACGACGGGATT"}, "B7": {"name": "AAUUCUA (DNA:RNA)", "RNA": "B2 RNA with C26A, C28U, A29C, G30U, C31A", "DNA 1": "CAATCTGAATTCCGGTCTCCC", "DNA 2": "TGGTGGCTACGACGGGATT"}, "B8": {"name": "UGCAUCG (DNA:RNA)", "RNA": "B1 RNA with C25U, U26G, G27C, U28A, G29U, U30C", "DNA 1": "CAATCTGAATTCCGGTCTCCC", "DNA 2": "TGGTGGCTACGACGGGATT"}, "B9": {"name": "UGCAUCA (DNA:RNA)", "RNA": "GGGAGACCGGAAUUCAGAUUGUCCUGCAUCAUUAAAUCCCGUCGUAGCCACCA", "DNA 1": "CAATCTGAATTCCGGTCTCCC", "DNA 2": "TGGTGGCTACGACGGGATT"}, "B10": {"name": "UGCAUCC (DNA:RNA)", "RNA": "B9 RNA with A31C", "DNA 1": "CAATCTGAATTCCGGTCTCCC", "DNA 2": "TGGTGGCTACGACGGGATT"}, "B11": {"name": "AGGGCCC (DNA:RNA)", "RNA": "B2 RNA with C26G, U27G, C28G, A29C, G30C", "DNA 1": "CAATCTGAATTCCGGTCTCCC", "DNA 2": "TGGTGGCTACGACGGGATT"}, "B12": {"name": "GUGAUCC (DNA:RNA)", "RNA": "B9 RNA with U25G, G26U, C27G, A31C", "DNA 1": "CAATCTGAATTCCGGTCTCCC", "DNA 2": "TGGTGGCTACGACGGGATT"}, "B13": {"name": "AGGGUCU (DNA:RNA)", "RNA": "B9 RNA with U25A, C27G, A28G, A31U", "DNA 1": "CAATCTGAATTCCGGTCTCCC", "DNA 2": "TGGTGGCTACGACGGGATT"}, "B14": {"name": "GCUUAAA (DNA:RNA)", "RNA": "B2 RNA with A25G, C28U, G30A, C31A", "DNA 1": "CAATCTGAATTCCGGTCTCCC", "DNA 2": "TGGTGGCTACGACGGGATT"}, "B15": {"name": "GCUUGCA (DNA:RNA)", "RNA": "B2 RNA with A25G, C28U, A29G, G30C, C31A", "DNA 1": "CAATCTGAATTCCGGTCTCCC", "DNA 2": "TGGTGGCTACGACGGGATT"}, "B16": {"name": "GCUUGCU (DNA:RNA)", "RNA": "B2 RNA with A25G, C28U, A29G, G30C, C31U", "DNA 1": "CAATCTGAATTCCGGTCTCCC", "DNA 2": "TGGTGGCTACGACGGGATT"}, "B17": {"name": "GUCCGCU (DNA:RNA)", "RNA": "B1 RNA with C25G, G27C, U28C, U30C, G31U", "DNA 1": "CAATCTGAATTCCGGTCTCCC", "DNA 2": "TGGTGGCTACGACGGGATT"}, "B18": {"name": "CGUUGCA (DNA:RNA)", "RNA": "B1 RNA with U26G, G27U, U30C, G31A", "DNA 1": "CAATCTGAATTCCGGTCTCCC", "DNA 2": "TGGTGGCTACGACGGGATT"}, "B19": {"name": "CCGCUUG (DNA:RNA)", "RNA": "B1 RNA with U26C, U28C, G29U", "DNA 1": "CAATCTGAATTCCGGTCTCCC", "DNA 2": "TGGTGGCTACGACGGGATT"}, "B20": {"name": "CGCUUGC (DNA:RNA)", "RNA": "B9 RNA with U25C, A28U, C30G, A31C", "DNA 1": "CAATCTGAATTCCGGTCTCCC", "DNA 2": "TGGTGGCTACGACGGGATT"}, "B21": {"name": "GCUUGCG (DNA:RNA)", "RNA": "B1 RNA with C25G, U26C, G27U, U30C", "DNA 1": "CAATCTGAATTCCGGTCTCCC", "DNA 2": "TGGTGGCTACGACGGGATT"}, "B22": {"name": "GCUUUGC (DNA:RNA)", "RNA": "B2 RNA with A25G, C28U, A29U", "DNA 1": "CAATCTGAATTCCGGTCTCCC", "DNA 2": "TGGTGGCTACGACGGGATT"}, "B23": {"name": "UAAGGUC (DNA:RNA)", "RNA": "B1 RNA with C25U, U26A, G27A, U28G, G31C", "DNA 1": "CAATCTGAATTCCGGTCTCCC", "DNA 2": "TGGTGGCTACGACGGGATT"}, "B24": {"name": "UACUCGA (DNA:RNA)", "RNA": "B9 RNA with G26A, A28U, U29C, C30G", "DNA 1": "CAATCTGAATTCCGGTCTCCC", "DNA 2": "TGGTGGCTACGACGGGATT"}, "B25": {"name": "AUACUGG (DNA:RNA)", "RNA": "B2 RNA with C26U, U27A, A29U, C31G", "DNA 1": "CAATCTGAATTCCGGTCTCCC", "DNA 2": "TGGTGGCTACGACGGGATT"}, "B26": {"name": "GUUACCU (DNA:RNA)", "RNA": "B9 RNA with U25G, G26U, C27U, U29C, A31U", "DNA 1": "CAATCTGAATTCCGGTCTCCC", "DNA 2": "TGGTGGCTACGACGGGATT"}, "B27": {"name": "CCCUACU (DNA:RNA)", "RNA": "B2 RNA with A25C, U27C, C28U, G30C, C31U", "DNA 1": "CAATCTGAATTCCGGTCTCCC", "DNA 2": "TGGTGGCTACGACGGGATT"}, "B28": {"name": "UGGGUCA (DNA:RNA)", "RNA": "B9 RNA with C27G, A28G", "DNA 1": "CAATCTGAATTCCGGTCTCCC", "DNA 2": "TGGTGGCTACGACGGGATT"}, "B29": {"name": "UGGUCCG (DNA:RNA)", "RNA": "B1 RNA with C25U, U26G, G29C, U30C", "DNA 1": "CAATCTGAATTCCGGTCTCCC", "DNA 2": "TGGTGGCTACGACGGGATT"}, "B30": {"name": "UGGGACC (DNA:RNA)", "RNA": "B9 RNA with C27G, A28G, U29A, A31C", "DNA 1": "CAATCTGAATTCCGGTCTCCC", "DNA 2": "TGGTGGCTACGACGGGATT"}, "B31": {"name": "CUGGUCC (DNA:RNA)", "RNA": "B1 RNA with U28G, G29U, U30C, G31C", "DNA 1": "CAATCTGAATTCCGGTCTCCC", "DNA 2": "TGGTGGCTACGACGGGATT"}, "B32": {"name": "UGGGUCG (DNA:RNA)", "RNA": "B9 RNA with C27G, A28G, A31G", "DNA 1": "CAATCTGAATTCCGGTCTCCC", "DNA 2": "TGGTGGCTACGACGGGATT"}, "B33": {"name": "UGGGUCC (DNA:RNA)", "RNA": "B9 RNA with C27G, A28G, A31C", "DNA 1": "CAATCTGAATTCCGGTCTCCC", "DNA 2": "TGGTGGCTACGACGGGATT"}}, "note": "Positions count from the first letter of the chain named. The full ranking holds about 16,000 sequences; the median of “ka relative to ugcaugu” is about 0.0091, and the highest 2% start at about 0.032. This is one part of a sample in which the highest values are shown more often than they occur.", "data": [{"target": "T1, RBFOX1 RRM (Homo sapiens, UniProt Q9NWB1 109-208)", "T1 sequence": "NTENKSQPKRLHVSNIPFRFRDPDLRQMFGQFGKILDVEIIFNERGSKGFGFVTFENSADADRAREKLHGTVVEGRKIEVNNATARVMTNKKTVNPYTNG", "experiment": "EMSA; HiTS-Eq, 1 nM pool, 10 min; buffer printed only for the single-RNA assays: 10 mM Tris pH 7.5, 150 mM NaCl, 3.4 mM EDTA, 0.001% NP-40, 30 C", "conditions": "tags: His6 N-terminal (pET28a); label: 5' 32P", "method_in_brief": "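Purified RbFox RRM, wild type or mutant, was incubated for 10 min in 50 µL with 1 nM of a 5′-radiolabelled RNA pool carrying 7 randomized nucleotides, whose flanks were annealed to DNA oligonucleotides, over a series of increasing protein concentrations. Unbound RNA was resolved on 8% native PAGE, cut out, reverse-transcribed, barcoded by PCR and sequenced on an Illumina HiSeq 2500. Relative association constants were derived from changes in read counts for each RNA species versus the control reaction and normalised to the cognate motif.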", "values": [{"binder": "B1", "binding signal": "0.027 KA relative to UGCAUGU"}, {"binder": "B2", "binding signal": "0.00534 KA relative to UGCAUGU"}, {"binder": "B3", "binding signal": "0.00837 KA relative to UGCAUGU"}, {"binder": "B4", "binding signal": "0.00935 KA relative to UGCAUGU"}, {"binder": "B5", "binding signal": "0.00175 KA relative to UGCAUGU"}, {"binder": "B6", "binding signal": "0.00921 KA relative to UGCAUGU"}, {"binder": "B7", "binding signal": "0.00109 KA relative to UGCAUGU"}, {"binder": "B8", "binding signal": "0.0295 KA relative to UGCAUGU"}, {"binder": "B9", "binding signal": "0.0118 KA relative to UGCAUGU"}, {"binder": "B10", "binding signal": "0.0337 KA relative to UGCAUGU"}, {"binder": "B11", "binding signal": "0.0184 KA relative to UGCAUGU"}, {"binder": "B12", "binding signal": "0.0187 KA relative to UGCAUGU"}, {"binder": "B13", "binding signal": "0.0254 KA relative to UGCAUGU"}, {"binder": "B14", "binding signal": "0.00504 KA relative to UGCAUGU"}, {"binder": "B15", "binding signal": "0.0329 KA relative to UGCAUGU"}, {"binder": "B16", "binding signal": "0.0354 KA relative to UGCAUGU"}, {"binder": "B17", "binding signal": "0.0113 KA relative to UGCAUGU"}, {"binder": "B18", "binding signal": "0.0228 KA relative to UGCAUGU"}, {"binder": "B19", "binding signal": "0.0253 KA relative to UGCAUGU"}, {"binder": "B20", "binding signal": "0.032 KA relative to UGCAUGU"}, {"binder": "B21", "binding signal": "0.0193 KA relative to UGCAUGU"}, {"binder": "B22", "binding signal": "0.0232 KA relative to UGCAUGU"}, {"binder": "B23", "binding signal": "0.0168 KA relative to UGCAUGU"}, {"binder": "B24", "binding signal": "0.0112 KA relative to UGCAUGU"}, {"binder": "B25", "binding signal": "0.00795 KA relative to UGCAUGU"}, {"binder": "B26", "binding signal": "0.00787 KA relative to UGCAUGU"}, {"binder": "B27", "binding signal": "0.00609 KA relative to UGCAUGU"}, {"binder": "B28", "binding signal": "0.0232 KA relative to UGCAUGU"}, {"binder": "B29", "binding signal": "0.017 KA relative to UGCAUGU"}, {"binder": "B30", "binding signal": "0.0142 KA relative to UGCAUGU"}, {"binder": "B31", "binding signal": "0.0227 KA relative to UGCAUGU"}, {"binder": "B32", "binding signal": "0.0407 KA relative to UGCAUGU"}, {"binder": "B33", "binding signal": "0.0332 KA relative to UGCAUGU"}]}]}
